Only some compounds are listed: those with a hit (about 4.3% of all), similar ones and a draw of the others.
NR3A LBD binder = binders of NR3A ligand-binding domain, primary screen, biophysical, differential scanning fluorimetry, uHTS | NR3A LBD differential scanning fluorimetry, Tm shift; 0% = protein alone, 100% = glycine-bound protein | Tm shift relative to glycine control, % at 25 µM | 340,000 tested, 2.5% active | AID 1259313, 2017;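 active means melting temperature shift of at least 10% of the positive control shift, at one fixed dose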
UBC13 polyUb = UBC13 polyubiquitin chain formation inhibitors, primary screen, biochemical, TR-FRET, uHTS | 330,000 tested, 0.47% active | inhibition, % at 20 µM | Ubiquitin-conjugating enzyme E2 N (Homo sapiens), P61088; in the data active means inhibition above about 45%, passing the limit was not always enough
Target sequence (P61088 whole entry, looked up): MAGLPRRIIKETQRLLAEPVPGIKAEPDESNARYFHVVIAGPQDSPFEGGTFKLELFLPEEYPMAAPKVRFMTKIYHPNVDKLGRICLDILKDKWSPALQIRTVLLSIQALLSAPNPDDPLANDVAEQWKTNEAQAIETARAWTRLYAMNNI
dFosB act = activators of delta FosB homodimer, primary screen, biochemical, fluorescence polarization, TAMRA-CDK5 oligo, single point. Protein FosB (Mus musculus), P13346. purified delta FosB; percent of positive-control signal above neutral wells. activation, % at 25 µM. 340,000 tested, 0.99% active. AID 493131, 2011;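 active means mean activation above about 17%, with every replicate also reaching it, limit read from the data, passing the limit was not always enough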
Target sequence (P13346 whole entry, looked up): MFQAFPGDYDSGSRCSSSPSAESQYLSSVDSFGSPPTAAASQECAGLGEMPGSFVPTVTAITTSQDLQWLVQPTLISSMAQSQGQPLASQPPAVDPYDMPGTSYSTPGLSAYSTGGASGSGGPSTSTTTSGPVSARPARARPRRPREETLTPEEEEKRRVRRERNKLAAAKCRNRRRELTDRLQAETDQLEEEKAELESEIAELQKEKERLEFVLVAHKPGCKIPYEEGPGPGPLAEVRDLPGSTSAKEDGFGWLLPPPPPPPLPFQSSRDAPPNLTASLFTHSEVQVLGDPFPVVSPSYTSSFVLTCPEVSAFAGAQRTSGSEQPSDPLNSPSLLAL
Yeast superoxide = reduction of superoxide in aged yeast, primary screen, HTS. S. cerevisiae aged cells, superoxide DHE fluorescence; active compounds read low. superoxide response (% of plate mean), % at 10 µM. 330,000 tested, 0.18% active. AID 2690, 2010;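 active means superoxide response under a set limit, about three screen SD below normal, cut at about 65% in these data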;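 further: yeast aged for seven days with compound at 30 °C before DHE staining; 100% = average MFI of all compound-treated wells on the plate with controls excluded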
NALP1 inh = NALP1 inflammasome inhibitors in reconstituted yeast, colorimetric, S. cerevisiae, triplicate retest | 280,000 tested, 0.61% active | S. cerevisiae NALP1/ASC/caspase-1 growth, X-gal OD620, 72 h | inhibition, % at 10 µM | AID 2071, 2009; in the data active means inhibition mostly above about 24%, no sharp cut-off; inactive means mostly below about 32%
* marks the source's active call; other numbers are inactive results; ? = inconclusive; nt = not tested or not shown.

SMILES | NR3A LBD binder | UBC13 polyUb | dFosB act | Yeast superoxide | NALP1 inh
CCC(C)n1c(SCc2ccccc2)nc2ccsc2c1=O (stereo unspecified) | 11* | 9 | -6 | 89 | 25
Fc1c(F)c(F)c(N/N=C/c2c[nH]c3ccccc23)c(F)c1F | 76* | 11 | -6 | 100 | 11
O=C(N/N=C\c1c(O)ccc2ccccc12)c1ccc(O)cc1 | 41* | -22 | ? | 98 | -14
O=C(/C=C/Nc1ccccc1F)c1cccs1 | -33 | -4 | -12 | 105 | 57*
C=CCN(CC=C)c1ncnc2[nH]ncc12 | -9 | nt | 0 | nt | nt
O=C(Oc1ccccc1)c1cccc2cccc(C(=O)Oc3ccccc3)c12 | -1 | nt | nt | nt | 15
CC(=O)NC(=S)Nc1ccccc1N1CCCCC1 | 13* | 0 | -8 | 92 | -3
CCN(CC)S(=O)(=O)c1cccc(NC(=O)Nc2cccc(C(F)(F)F)c2)c1 | 31* | 7 | 4 | 108 | 37*
COc1ccc(N=c2cc(-c3ccc(O)cc3)oc3ccccc23)cc1 | -1 | -40 | 42* | 105 | 38
COc1cc(Nc2cccc[n+]2C)cc(OC)c1OC | 7 | 0 | -2 | 108 | 35
O=C(Nc1cc(Cl)cc(Cl)c1)c1cccc(OC(F)F)c1 | 25* | -8 | -10 | 112 | -4
CC(=O)c1c(C)[nH]c(C(=O)NNC(=O)c2ccc(C)cc2)c1C | 4 | 1 | -3 | 119 | nt
Cc1ccc(SCC(=O)Nc2ccc(C(=O)Nc3ccc(O)cc3)cc2)cc1 | 19* | 10 | -1 | 117 | 9
COc1ccc2nc(C)cc(Nc3ccc(N4CCN(C)CC4)cc3)c2c1 | -10 | 30 | 77* | 94 | 18
Cc1ccc(NC(=O)C2CCN(c3cnccn3)CC2)cc1C | -1 | -4 | -2 | 111 | -1
O=C(Cn1nc(-c2ccccc2)ccc1=O)Nc1ccc(N2CCN(C(=O)c3ccccc3)CC2)cc1 | 0 | 19 | 3 | 116 | -66
COc1cc(NC(=O)CSc2nnnn2Cc2ccccc2)cc(OC)c1 | 1 | -6 | -4 | 90 | 3
O=[N+]([O-])c1cccc2c(Cl)ccnc12 | 0 | 10 | -2 | 100 | -4
O=C(Nc1ccc(Br)c(Cl)c1)C1CC1 | 2 | 8 | -3 | 70 | 45*
CC(C)C[C@H](NC(=O)N1CCn2c1nc1ccccc12)C(=O)NCc1ccc2c(c1)OCO2 | -3 | 2 | -23 | 100 | -10
COc1ccc(N2CCOCC2)c(NC(=O)c2ccc(Br)o2)c1 | 13* | -1 | -11 | 94 | 7
O=C(O)/C=C/c1cn(-c2ccccc2)nc1-c1cc2ccccc2oc1=O | 0 | -11 | -9 | 61* | 14
CCCc1c(C)c2ccc(OCC(C)=O)cc2oc1=O | 12* | 3 | -18 | 106 | 28
Cc1ccc2nc(-c3ccccc3)cn2c1 | -1 | 11 | 8 | 86 | 22
COc1ccc(OC)c(-c2cc(C(=O)N/N=C/c3ccc(F)cc3)c3ccccc3n2)c1 | 1 | -2 | nt | 104 | nt
SMILES | NR3A LBD binder | UBC13 polyUb | dFosB act | Yeast superoxide | NALP1 inh
COc1cc(OC)cc(-c2c(C#Cc3ccsc3)c3cc(-c4cccc5[nH]ccc45)ccc3n2C)c1 | 7 | 1 | 18* | 99 | nt
Cc1ccc(OCCNC(=O)CNC(=O)c2ccc3c(c2)OCO3)cc1 | 1 | -3 | 0 | 108 | nt
CC(C)(C)C(=O)N1CCN(c2ccnc3cc(Cl)ccc23)CC1 | 2 | -10 | -6 | 112 | -69
CS(=O)(=O)N(CCc1ccccc1)CC(=O)NCc1ccccc1 | 36* | 0 | -9 | 113 | 29
Cc1cc(NS(=O)(=O)c2ccc(NC(=O)Nc3cccc(C(F)(F)F)c3)cc2)no1 | 22* | -10 | -5 | 94 | 7
O=C(NCCOc1ccccc1)c1ccccc1Cl | 2 | -5 | 2 | 101 | 22
COc1ccc(CCNC(=O)COc2ccc3c(C)cc(=O)oc3c2)cc1OC | -1 | 2 | -2 | 89 | -8
NC(=O)C1CCN(C(=O)CCNS(=O)(=O)c2ccccc2F)CC1 | 2 | 3 | -2 | 101 | nt
COc1ccc(/C=N/Nc2ccccn2)cc1OC | 3 | -17 | -7 | 87 | 12
COc1cccc(C2C(C(=O)OC(C)C)=C(C)N=c3s/c(=C\c4ccc(C(=O)O)cc4)c(=O)n32)c1 (stereo unspecified) | -2 | -1 | -2 | 117 | 15
O=C(Cn1cnc(S(=O)(=O)N2CCCC2)c1)Nc1ccc(OC(F)(F)F)cc1 | 0 | -2 | 0 | 88 | 23
COc1ccc2c(c1OC)C(=O)N1C2SC(C)(C)[C@H]1C(=O)NC1CC1 (stereo partly specified) | -2 | 8 | 2 | 85 | 5
CCOC(=O)c1cnc2ccc(C)cc2c1Sc1ccc(F)cc1 | 19* | -7 | -15 | 99 | 16
COc1ccc(-c2c(C#Cc3ccsc3)c3cc(-c4ccc5cc[nH]c5c4)ccc3n2C)cc1 | 12* | -22 | 4 | 90 | nt
CCOC(=O)c1c(NC(=O)C2CC2)sc(C)c1CC | 11* | -5 | 3 | 110 | 15
Cc1ccc([N+](=O)[O-])cc1N(CC(=O)Nc1ccc(S(=O)(=O)Nc2cccc(C(F)(F)F)c2)cc1)S(C)(=O)=O | 12* | 12 | 0 | 101 | 6
CC(C)(C)CN1CCN(CCCc2ccccc2)C(CCO)C1 (stereo unspecified) | 0 | 3 | 2 | 95 | 22
Cc1cccc(NCC(=O)N/N=C\c2c[nH]c3ccccc23)c1 | 16* | 9 | -5 | 97 | -1
CCOc1ccc(Cl)cc1S(=O)(=O)N1CCN(c2ccc(C)c(C)c2)CC1 | 0 | 0 | 1 | 66 | 6
Cn1ncc(SCc2ccccc2)c(Cl)c1=O | 0 | 2 | -3 | 92 | 2
CCOc1ccccc1NC(=O)c1nnn(CC(=O)Nc2cc(C)cc(C)c2)c1N | 13* | -7 | 26* | 108 | 10
CCOC(=O)c1cc(C(=O)OCC)c(=O)[nH]c1C | -1 | 2 | 1 | 97 | 10

Source: PubChem
